Screening data (PubChem BioAssay)
VACV mCherry inh – vaccinia inhibition (mCherry reporter); Vaccinia virus mCherry reporter infection, fluorescence; Potency, µM (doses to about 36.5 µM), hits mostly inhibitors; 310,000 tested, 0.63% active; AID 720579; calls by dose curve; tested in A549 cells; note: nearly all actives have a fitted effect of over 35% in size
Vaccinia Venus – vaccinia inhibition (Venus reporter); Vaccinia virus Venus reporter expression, fluorescence; Potency, µM (highest dose often 36.5 µM), actives largely listed as inhibitors; 330,000 tested, 0.46% active; AID 720580; calls by dose curve; tested in A549 cells; note: nearly all actives have a fitted effect of over 30% in size
AmpC no deterg – inhibitors of E. coli AmpC beta-lactamase without detergent; AID 485341; AmpC nitrocefin hydrolysis, absorbance 480 nm, 0.0001% Triton; 330,000 tested, 0.52% active; P00811; Potency, µM (doses to about 57.1 µM), usual class: inhibitors; note: nearly all actives have a fitted effect of over 20% in size
Target sequence (P00811 whole entry, looked up): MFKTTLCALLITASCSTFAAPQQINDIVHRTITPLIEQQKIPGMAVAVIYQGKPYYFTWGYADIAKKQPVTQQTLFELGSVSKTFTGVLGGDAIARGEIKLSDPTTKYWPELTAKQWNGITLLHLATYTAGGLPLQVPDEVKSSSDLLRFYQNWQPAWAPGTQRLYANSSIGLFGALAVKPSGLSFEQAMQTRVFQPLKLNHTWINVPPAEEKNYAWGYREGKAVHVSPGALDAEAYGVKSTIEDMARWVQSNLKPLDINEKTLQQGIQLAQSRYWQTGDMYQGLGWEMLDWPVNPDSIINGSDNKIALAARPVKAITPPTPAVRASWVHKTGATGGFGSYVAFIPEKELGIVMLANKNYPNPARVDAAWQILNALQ
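AmpC (5.3 nM in the dispensed reagent) in 20 mM phosphate pH 7.0 with 0.01% (detergent screen) or 0.0001% Triton X-100 was preincubated with compounds for 15 min at room temperature. Nitrocefin was then added from an 800 uM solution, and hydrolysis was followed at 480 nm.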
AmpC detergent – AmpC beta-lactamase inhibition with detergent present; P00811; AmpC hydrolysis of nitrocefin, absorbance 480 nm, 0.01% Triton; Potency, µM (titrated, usually from 114 µM), usual class: inhibitors; 370,000 tested, 0.041% active; note: nearly all actives have a fitted effect of over 25% in size
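20 mM phosphate pH 7.0 + 0.01% (detergent screen) or 0.0001% Triton X-100; 5.3 nM AmpC reagent; cpd preinc 15 min RT; nitrocefin (800 uM stock) to start; A480 q20 s × 4 min; Activity was normalised to no-enzyme and no-compound control wells.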
Large screens that a line does not name were inactive. In the library only some 1.1% were active in any assay of this set; here they are far more common. Unless noted, calls come from the whole dose curve; as a rule, active = well fitted curve in the direction sought with a large enough effect; inconclusive = small, poorly fitted or top-dose-only effect, or another doubt; inactive = no such curve, though single readings can be large; an effect the other way counts as inactive or inconclusive.

COCCn1c(N)c(C(=O)NCc2cccs2)c2nc3ccccc3nc21	none (no result: VACV mCherry inh, Vaccinia Venus)
COc1ccc(CN2CCC(n3cc(C(=O)N4CCCCC4)nn3)CC2)c(OC)c1	none (no result: AmpC no deterg, AmpC detergent)
Cc1cccc(CS(=O)(=O)c2nnc([C@H](Cc3ccccc3)NC(=O)OC(C)(C)C)o2)c1	AmpC detergent 40µM (no result: VACV mCherry inh, Vaccinia Venus)
COc1ccc(-c2c(C(C)=O)c(C)nc3sc4c(=N)n(N)cnc4c23)cc1	VACV mCherry inh 7.1µM, Vaccinia Venus 13µM
CC(=O)n1cc(/C=N/NC(=O)c2cccc(O)c2)c2ccccc21	AmpC no deterg 11.2µM
O=C(/C=C/c1ccc([N+](=O)[O-])s1)N1CCCC1	VACV mCherry inh inconclusive, Vaccinia Venus 13µM
CCn1nc(-c2ccc(C)cc2)nc2c(=O)n(C)c(=O)nc1-2	VACV mCherry inh 2.51µM, Vaccinia Venus 3.16µM (no result: AmpC no deterg, AmpC detergent)
O=C1CCNc2ccc(-c3ccccc3)cc21	none
COc1ccccc1N1CCN(C(=O)CCCN2C(=O)c3cccc4cccc(c34)C2=O)CC1	VACV mCherry inh 11.2µM
O=C(N/N=C/c1ccc(O)cc1)c1cccc(C(F)(F)F)c1	none
COc1ccc(C(=O)/C=C/c2ccc(OC)c(CN3CCOCC3)c2)cc1	VACV mCherry inh 10µM, Vaccinia Venus inconclusive, AmpC detergent inconclusive
O=C(C[n+]1c(Cl)cc(Cl)c2ccccc21)c1ccccc1	none (no result: AmpC no deterg, AmpC detergent)
CCc1nc2cc(C(=O)NC3CCOC(C)(C)C3)cc(NC(=O)c3ccccc3OC)c2n1C (stereo not drawn)	none (no result: AmpC no deterg, AmpC detergent)
COc1cc(=O)n2c(c1C(=O)N(C)Cc1nonc1C)CCN(Cc1cc(C)c(C)cc1C)CC2	none (no result: AmpC no deterg, AmpC detergent)
Cc1ccc(C(=O)N/N=C/c2cccc(OC(=O)/C=C/c3ccco3)c2)cn1	none
COc1ccccc1N1CCN(c2nc(CNC(=O)c3ccc(C)c(C)c3)nc3ccccc23)CC1	none (no result: AmpC no deterg, AmpC detergent)
Cc1c(C(=O)NCC(C)(C)CN(C)C)cnn1-c1nccc(-c2ccccc2F)n1	none (no result: AmpC no deterg, AmpC detergent)
NC(=O)c1nsc(C(=O)N(c2cccc(F)c2)C(C(=O)NCc2ccccc2)c2ccc(O)cc2)c1N (stereo not drawn)	AmpC no deterg 7.94µM
COc1ccc(/C=C/C(=O)c2ccc(O)cc2)cc1CN1CCOCC1	VACV mCherry inh inconclusive, Vaccinia Venus inconclusive
Cc1ccccc1N1CC(C(=O)Nc2nnc(SCC(=O)Nc3nccs3)s2)CC1=O (stereo not drawn)	AmpC no deterg 28.2µM
C(=N\Nc1nc2ccccc2s1)/c1ccccn1	VACV mCherry inh 12.6µM, Vaccinia Venus inconclusive
COCc1c(C(=O)N2CCCCCC2)cnn1-c1nccc(-c2cccs2)n1	none (no result: AmpC no deterg, AmpC detergent)
CN(C)CCCN(C(=O)CCS(=O)(=O)c1ccccc1)c1nc2cc3c(cc2s1)OCO3	VACV mCherry inh inconclusive, Vaccinia Venus 10µM
O=C(Nc1ccccc1C(=O)NCc1ccco1)Nc1cccc2ccccc12	Vaccinia Venus inconclusive, AmpC no deterg 20µM
CC(C)(C)OC(=O)N[C@@H](Cc1ccccc1)c1nnc(SCC(N)=O)o1	none (no result: VACV mCherry inh, Vaccinia Venus)
CN1CCN(Cc2nc3ccccc3c(=O)n2Cc2nc(-c3ccc4ccccc4c3)cs2)CC1	VACV mCherry inh inconclusive, Vaccinia Venus 13µM
O=C(Nc1nnc(C(F)(F)F)s1)c1ccc(Br)s1	VACV mCherry inh 10µM, Vaccinia Venus inconclusive
COc1ccccc1N(CC(=O)N/N=C/c1c(O)ccc2ccccc12)S(C)(=O)=O	VACV mCherry inh 11.2µM, Vaccinia Venus inconclusive
COC(=O)c1cc(CNC(=O)c2ccccc2F)cc(NC(=O)c2ccccc2OC)c1	none (no result: AmpC no deterg, AmpC detergent)
O=C(CCl)N(c1ccc(Cl)cc1)c1c[nH]c2ccccc12	VACV mCherry inh inconclusive, Vaccinia Venus 12.6µM
CCCc1nc2ccc(NC(=O)c3cccs3)cc2c(=O)n1Cc1ccc(Cl)cc1	none (no result: VACV mCherry inh, Vaccinia Venus)
COc1ccc(OC)c(S(=O)(=O)Nc2cc3c(C(C)=O)c(C)oc3c3ccccc23)c1	none (no result: AmpC no deterg)
COC(=O)C1CCCCN1Cc1ccc2c(c1)CN(C(=O)c1cc(C)nc3cc(F)ccc13)CCO2 (stereo not drawn)	none (no result: AmpC no deterg, AmpC detergent)
CC(=O)N/N=C\c1cccc(OC/C=C/c2ccccc2)c1	none (no result: VACV mCherry inh, Vaccinia Venus)
O=C(Nc1cc(C(=O)NC2CCOCC2)c2c(c1)ncn2C1CCCC1)c1ccccc1	none (no result: AmpC no deterg, AmpC detergent)
O=C(CS(=O)(=O)c1ccc(F)cc1)Nc1nccs1	AmpC no deterg 31.6µM, AmpC detergent inconclusive
CCN1CCCC1CNC(=O)c1cnn(-c2nccc(-c3cc4ccccc4o3)n2)c1C (stereo not drawn)	none (no result: AmpC no deterg, AmpC detergent)
Cc1ccc(C)c(/C=N/n2cc(-c3ccccc3)[nH]c2=S)c1	VACV mCherry inh inconclusive, AmpC no deterg 16µM
CC(C)CC(=O)/C(=C\c1ccc(Cl)cc1Cl)n1cncn1	VACV mCherry inh inconclusive, Vaccinia Venus 13µM
